Compounds without any hit were thinned out: in the full panel of roughly 83,000, 20% have a hit.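 In brief: 96-well plates, 48 h treatment, single concentration, percent growth endpoint.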 Active and inactive are the calls of the source. The calls were made as follows: active = growth percent below 10; inactive = the rest.
What was measured:
Assay in all cases: NCI-60 one-dose screen, 48 h (100 = growth as untreated, 0 = no growth, -100 = all killed)
Details in all cases: 10 µM unless noted
SR leukemia = system: SR leukemia
RPMI-8226 leukemia = system: RPMI-8226 leukemia
OVCAR-8 ovarian = system: OVCAR-8 ovarian
OVCAR-5 ovarian = system: OVCAR-5 ovarian
SK-OV-3 ovarian = system: SK-OV-3 ovarian
IGROV1 ovarian = system: IGROV1 ovarian
OVCAR-3 ovarian = system: OVCAR-3 ovarian
HS 578T breast = system: HS 578T breast
NCI/ADR-RES ovarian = system: NCI/ADR-RES ovarian
T-47D breast = system: T-47D breast
BT-549 breast = system: BT-549 breast
MDA-MB-435 melanoma = system: MDA-MB-435 melanoma
SW-620 colon = system: SW-620 colon
MCF7 breast = system: MCF7 breast
HCT-116 colon = system: HCT-116 colon
HCC-2998 colon = system: HCC-2998 colon
OVCAR-4 ovarian = system: OVCAR-4 ovarian
KM12 colon = system: KM12 colon

Measured: growth

COc1ccc(Nc2ncccc2C(=O)NCc2cn(Cc3cccc(Oc4ccccc4)c3)nn2)cc1
active: OVCAR-3 ovarian -4.73% | MDA-MB-435 melanoma -16.3%
inactive: SR leukemia 30.8% | RPMI-8226 leukemia 55.4% | OVCAR-8 ovarian 65.6% | OVCAR-5 ovarian 75.2% | SK-OV-3 ovarian 36.8% | IGROV1 ovarian 53.5% | HS 578T breast 48.7% | NCI/ADR-RES ovarian 16.3% | T-47D breast 50.5% | BT-549 breast 53.1% | SW-620 colon 24.6% | MCF7 breast 20% | HCT-116 colon 23.3% | HCC-2998 colon 41.7%

Clc1cc(Cl)c2nc(-c3ccc(-c4ccc(/C=N/NC5=NCCN5)cc4)s3)cn2c1
inactive: SR leukemia 11.2% | RPMI-8226 leukemia 37.6% | OVCAR-8 ovarian 97.9% | OVCAR-5 ovarian 104% | OVCAR-4 ovarian 85.6% | IGROV1 ovarian 84.3% | OVCAR-3 ovarian 97.9% | HS 578T breast 86.6% | NCI/ADR-RES ovarian 97.7% | T-47D breast 79.6% | BT-549 breast 90.9% | MDA-MB-435 melanoma 99.3% | MCF7 breast 57.8% | HCT-116 colon 86.3% | HCC-2998 colon 105% | KM12 colon 93%

CC(C)(C)c1[nH]nc2c1C(c1cc3ccccc3[nH]c1=O)Nc1cc(C(=O)Nc3ccc(Cl)cc3)ccc1N2 (centres undefined)
inactive: SR leukemia 65.4% | RPMI-8226 leukemia 42.5% | OVCAR-8 ovarian 75.3% | OVCAR-5 ovarian 114% | OVCAR-4 ovarian 32.5% | SK-OV-3 ovarian 90.6% | OVCAR-3 ovarian 58.4% | HS 578T breast 52.6% | NCI/ADR-RES ovarian 95.3% | T-47D breast 40% | BT-549 breast 63.9% | MDA-MB-435 melanoma 35.4% | SW-620 colon 66.3% | MCF7 breast 27.8% | HCT-116 colon 45.6% | HCC-2998 colon 86.3% | KM12 colon 50.2%

COc1cc(/C=C/c2cc(/C=C/c3ccc(O)c(OC)c3)n(C(N)=O)n2)ccc1O
active: SR leukemia -3.77% | RPMI-8226 leukemia -44% | OVCAR-8 ovarian -6.69% | OVCAR-5 ovarian -30.7% | OVCAR-4 ovarian -6.24% | IGROV1 ovarian 1.18% | OVCAR-3 ovarian -72.7% | HS 578T breast -11.3% | NCI/ADR-RES ovarian 7.68% | T-47D breast -7.56% | MDA-MB-435 melanoma -46% | SW-620 colon 0.998% | MCF7 breast -16.4% | HCT-116 colon -39.2% | HCC-2998 colon 7.85% | KM12 colon 3.47%

Cc1ccc(-c2nc(C(Cl)Cl)n3nc(-c4ccccc4)cc3n2)cc1
inactive: SR leukemia 87.6% | OVCAR-8 ovarian 35.3% | OVCAR-5 ovarian 120% | OVCAR-4 ovarian 48% | IGROV1 ovarian 56.4% | HS 578T breast 31.5% | NCI/ADR-RES ovarian 18.8% | BT-549 breast 70.8% | MDA-MB-435 melanoma 15.4% | MCF7 breast 18.9% | HCC-2998 colon 23.3%
active: RPMI-8226 leukemia 2.55% | OVCAR-3 ovarian -83.7% | T-47D breast -6.55% | SW-620 colon -22.4% | HCT-116 colon 9.65% | KM12 colon 0.685%

O=C([O][Sn]([O]C(=O)c1ccccn1)([c]1ccccc1)[c]1ccccc1)c1ccccn1
active: T-47D breast -14.9% | SW-620 colon 0.566%
inactive: SR leukemia 47.6% | RPMI-8226 leukemia 26% | OVCAR-8 ovarian 93.6% | OVCAR-5 ovarian 94.9% | SK-OV-3 ovarian 99.7% | IGROV1 ovarian 74.1% | OVCAR-3 ovarian 71.4% | HS 578T breast 88.5% | NCI/ADR-RES ovarian 95.1% | BT-549 breast 98.5% | MDA-MB-435 melanoma 80.6% | MCF7 breast 31.8% | HCT-116 colon 30.7% | HCC-2998 colon 88.3%

COc1cccc(-c2nc3sccn3c2-c2ccnc(NCCCNS(=O)(=O)c3ccc(F)cc3)c2)c1
active: RPMI-8226 leukemia -25.1% | T-47D breast -3.13%
inactive: SR leukemia 45.2% | OVCAR-8 ovarian 16% | OVCAR-5 ovarian 83.6% | OVCAR-4 ovarian 30.2% | SK-OV-3 ovarian 74.8% | OVCAR-3 ovarian 35.8% | HS 578T breast 63.7% | NCI/ADR-RES ovarian 10.2% | BT-549 breast 13% | MDA-MB-435 melanoma 19.1% | SW-620 colon 41.7% | MCF7 breast 31.8% | HCT-116 colon 25.5% | HCC-2998 colon 61.5% | KM12 colon 21%

N=C(N)c1ccc(-c2cc(Cl)cc(Cl)c2)cn1
inactive: SR leukemia 55% | RPMI-8226 leukemia 82.8% | OVCAR-8 ovarian 99.2% | OVCAR-5 ovarian 89.4% | OVCAR-4 ovarian 97.1% | IGROV1 ovarian 89.1% | OVCAR-3 ovarian 97.4% | HS 578T breast 87.2% | NCI/ADR-RES ovarian 94.2% | T-47D breast 83.7% | BT-549 breast 94.5% | MDA-MB-435 melanoma 56.7% | SW-620 colon 82.6% | MCF7 breast 75.9% | HCT-116 colon 92% | HCC-2998 colon 67.5% | KM12 colon 89.8%

COc1cc(/C=C/C(=O)c2cccc(-n3cc(-c4cc(OC)c(OC)c(OC)c4)[nH]c3=O)c2)cc(OC)c1OC
active: SR leukemia -12.7% | RPMI-8226 leukemia -46.4% | OVCAR-8 ovarian 6.44% | OVCAR-3 ovarian -39% | T-47D breast 8.37% | BT-549 breast -2.07% | MDA-MB-435 melanoma 3.2% | SW-620 colon -47.2% | MCF7 breast -5.04% | HCT-116 colon -78.3% | KM12 colon -83.4%
inactive: OVCAR-5 ovarian 28.4% | OVCAR-4 ovarian 23.2% | SK-OV-3 ovarian 49.6% | HS 578T breast 62.4% | NCI/ADR-RES ovarian 10.5% | HCC-2998 colon 23.1%

COC(=O)c1cc2cc(-c3ccc(OC)cc3)cnc2[nH]1
inactive: SR leukemia 10.7% | OVCAR-5 ovarian 44.9% | OVCAR-4 ovarian 30.2% | HS 578T breast 33.8% | T-47D breast 34.1% | BT-549 breast 18.6% | SW-620 colon 18.6% | MCF7 breast 15.9% | HCT-116 colon 13.8% | HCC-2998 colon 51.1% | KM12 colon 11.4%
active: RPMI-8226 leukemia -5.41% | OVCAR-8 ovarian 8.62% | SK-OV-3 ovarian 1.35% | OVCAR-3 ovarian -55.7% | NCI/ADR-RES ovarian -35.6% | MDA-MB-435 melanoma -23.7%

NC1=NC(SCc2ccccc2CCl)c2ncn(Cc3ccccc3CCl)c2N1 (centres undefined)
active: SR leukemia 9.1% | OVCAR-3 ovarian 2.22% | SW-620 colon 2.06%
inactive: RPMI-8226 leukemia 76.7% | OVCAR-8 ovarian 22.8% | OVCAR-5 ovarian 110% | OVCAR-4 ovarian 42.9% | SK-OV-3 ovarian 89.7% | HS 578T breast 33.8% | NCI/ADR-RES ovarian 69% | T-47D breast 35.8% | BT-549 breast 56.4% | MDA-MB-435 melanoma 30.9% | MCF7 breast 25.2% | HCC-2998 colon 79.4% | KM12 colon 48.5%

ClC(Cl)c1nc(-c2cccnc2)n2nc(-c3ccccc3)cc2n1
inactive: SR leukemia 13.4% | RPMI-8226 leukemia 33.2% | OVCAR-8 ovarian 27.7% | IGROV1 ovarian 13.9% | HS 578T breast 51.6% | T-47D breast 50.2% | BT-549 breast 68.4% | MCF7 breast 50.6%
active: OVCAR-5 ovarian 7.66% | OVCAR-4 ovarian 9.31% | OVCAR-3 ovarian -47.5% | NCI/ADR-RES ovarian -11.2% | MDA-MB-435 melanoma 0.991% | SW-620 colon 0.424% | HCT-116 colon 0.678% | HCC-2998 colon -68.7% | KM12 colon 2.3%

CCCCN(CCCC)C(=O)CC
inactive: SR leukemia 102% | RPMI-8226 leukemia 115% | OVCAR-8 ovarian 112% | OVCAR-5 ovarian 106% | OVCAR-4 ovarian 108% | SK-OV-3 ovarian 122% | OVCAR-3 ovarian 113% | HS 578T breast 149% | NCI/ADR-RES ovarian 103% | T-47D breast 124% | MDA-MB-435 melanoma 104% | SW-620 colon 110% | MCF7 breast 93.3% | HCT-116 colon 102% | HCC-2998 colon 107% | KM12 colon 106%

CC(C)(C)n1cc(-c2ccnc(NCCCNS(=O)(=O)c3cccc(F)c3)c2)c(-c2cccc(O)c2)n1
inactive: SR leukemia 16.4% | RPMI-8226 leukemia 17.5% | OVCAR-8 ovarian 57.5% | OVCAR-5 ovarian 68.2% | OVCAR-4 ovarian 57.8% | SK-OV-3 ovarian 89.2% | OVCAR-3 ovarian 65.7% | HS 578T breast 58.2% | NCI/ADR-RES ovarian 62% | T-47D breast 35.7% | BT-549 breast 67.4% | MDA-MB-435 melanoma 61.2% | SW-620 colon 24.5% | MCF7 breast 21.6% | HCC-2998 colon 15.7% | KM12 colon 26.5%

COc1ccccc1CNCCCN1C(=O)c2ccc3c4c(ccc(c24)C1=O)C(=O)N(CCCNCCCCNCCCN)C3=O
active: SR leukemia -27.1% | RPMI-8226 leukemia -9.27% | OVCAR-8 ovarian 4.19% | OVCAR-4 ovarian -73.8% | SK-OV-3 ovarian 9.93% | IGROV1 ovarian -2.75% | OVCAR-3 ovarian -96.8% | HS 578T breast -25.1% | NCI/ADR-RES ovarian 4.5% | T-47D breast -36.4% | BT-549 breast -22.1% | MDA-MB-435 melanoma -13.4% | SW-620 colon -36.5% | MCF7 breast -38.4% | HCT-116 colon -2.94% | HCC-2998 colon -39% | KM12 colon -18.7%

O=C(/C=C/c1ccccc1)c1cccc(O)c1
active: SR leukemia 6.27% | RPMI-8226 leukemia -37.8% | HCT-116 colon -71.6% | KM12 colon -29.4%
inactive: OVCAR-8 ovarian 86.5% | OVCAR-4 ovarian 106% | SK-OV-3 ovarian 104% | NCI/ADR-RES ovarian 103% | T-47D breast 97.9% | BT-549 breast 80.4% | MDA-MB-435 melanoma 57.1% | SW-620 colon 65.4% | MCF7 breast 14.9% | HCC-2998 colon 102%

Oc1ccc2cc(Br)ccc2c1-c1c(O)ccc2cc(Br)ccc12
inactive: SR leukemia 30.9% | RPMI-8226 leukemia 64.9% | OVCAR-8 ovarian 72.7% | OVCAR-5 ovarian 94.1% | SK-OV-3 ovarian 64.7% | OVCAR-3 ovarian 65.5% | HS 578T breast 50.2% | NCI/ADR-RES ovarian 56.2% | T-47D breast 57.9% | MDA-MB-435 melanoma 63.1% | SW-620 colon 48.3% | MCF7 breast 37.1% | HCT-116 colon 33.5% | HCC-2998 colon 56.5% | KM12 colon 40%

COc1ccc(/C=C(\C#N)c2cc(OC)c3c(c2)OCO3)cc1
inactive: RPMI-8226 leukemia 28.6% | OVCAR-8 ovarian 24.3% | OVCAR-4 ovarian 39% | IGROV1 ovarian 16.3% | HS 578T breast 28.5% | T-47D breast 62.3% | BT-549 breast 30.9% | SW-620 colon 24.4% | MCF7 breast 17.4% | HCC-2998 colon 15.7%
active: SR leukemia 1.82% | SK-OV-3 ovarian 8.7% | OVCAR-3 ovarian -42.7% | NCI/ADR-RES ovarian 7.74% | MDA-MB-435 melanoma -17.6% | HCT-116 colon 6.05% | KM12 colon 5.15%
